# Laboratory results published in PMC7862700, “An all-to-all approach to the identification of sequence-specific readers for epigenetic DNA modifications on cytosine”.
# What was measured:
# Test in all cases: DAPPL (digital affinity profiling via proximity ligation, sequencing); 10 mM Tris-HCl pH 7.5, 50 mM NaCl, 1 mM DTT, 4% glycerol, room temperature, 30 min; GST-TFs on glutathione beads, 16-mer random dsDNA library, 0.1% formaldehyde crosslink after washing; high values mean tight binding
# [1] = target: T1, FEV (Homo sapiens, UniProt Q99581 1-238); details: protein: recombinant; tags: N-terminal GST; dsDNA, one strand shown
# T1 sequence: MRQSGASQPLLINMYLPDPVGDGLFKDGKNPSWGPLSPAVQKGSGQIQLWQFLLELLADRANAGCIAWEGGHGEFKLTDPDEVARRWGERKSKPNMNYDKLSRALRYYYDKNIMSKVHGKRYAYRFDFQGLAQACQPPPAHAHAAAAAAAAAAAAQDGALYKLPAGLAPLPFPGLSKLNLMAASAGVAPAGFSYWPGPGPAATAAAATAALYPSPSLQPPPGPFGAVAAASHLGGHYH
# Summary of the method: (§1)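 Beads coated with glutathione captured GST-fused human transcription factors that had been expressed in yeast, and the factors were then given DNA barcodes and pooled with a tag-only sample. The pools were incubated with 200 nmole of a random double-stranded 16-mer DNA library in Tris/NaCl/DTT/glycerol buffer for 30 min at room temperature, washed, crosslinked with 0.1% formaldehyde and proximity-ligated with BsaI/T4 ligase at 37 °C for 1 h. PCR amplification and Illumina NextSeq500 sequencing came last. Binding signal is each hexamer's read frequency for a factor divided by its frequency for the tag-only sample.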
# [2] = target: ETV5 (Homo sapiens, UniProt P41161 1-510); details: protein: recombinant; tags: N-terminal GST; dsDNA, one strand shown
# Summary of the method: as §1
# [3] = target: HSF1 (Homo sapiens, UniProt Q00613 1-529); details: protein: recombinant; tags: N-terminal GST; chain copies: 3; dsDNA, one strand shown
# Summary of the method: as §1
# [4] = target: T2, SPIC (Homo sapiens, UniProt Q8N5J4 1-248); details: protein: recombinant; tags: N-terminal GST; dsDNA, one strand shown
# T2 sequence: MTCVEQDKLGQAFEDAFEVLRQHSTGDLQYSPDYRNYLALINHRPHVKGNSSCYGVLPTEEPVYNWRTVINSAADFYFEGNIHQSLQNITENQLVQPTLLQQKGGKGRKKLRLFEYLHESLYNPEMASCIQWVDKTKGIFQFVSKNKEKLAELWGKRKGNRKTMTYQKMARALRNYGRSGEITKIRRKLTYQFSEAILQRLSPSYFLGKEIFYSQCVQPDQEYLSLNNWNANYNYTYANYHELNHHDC
# Summary of the method: as §1
# [5] = target: ELF4 (Homo sapiens, UniProt Q99607 1-663); details: protein: recombinant; tags: N-terminal GST; dsDNA, one strand shown
# Summary of the method: as §1
# [6] = target: T3, ELK4 (Homo sapiens, UniProt P28324-2 1-405); details: protein: recombinant; tags: N-terminal GST; dsDNA, one strand shown
# T3 sequence: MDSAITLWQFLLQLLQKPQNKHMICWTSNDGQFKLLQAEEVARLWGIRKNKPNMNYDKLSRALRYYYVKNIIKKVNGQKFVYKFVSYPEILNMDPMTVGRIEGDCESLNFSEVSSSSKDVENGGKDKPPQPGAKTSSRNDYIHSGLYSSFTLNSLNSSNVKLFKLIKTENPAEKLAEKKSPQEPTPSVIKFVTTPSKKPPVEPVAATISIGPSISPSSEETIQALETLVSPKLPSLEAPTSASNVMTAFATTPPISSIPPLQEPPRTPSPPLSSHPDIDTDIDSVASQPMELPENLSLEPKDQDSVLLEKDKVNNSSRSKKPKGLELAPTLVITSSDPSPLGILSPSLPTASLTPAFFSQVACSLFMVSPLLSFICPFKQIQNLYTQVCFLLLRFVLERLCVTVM
# Summary of the method: as §1
# [7] = target: T4, ETV2 (Homo sapiens, UniProt O00321 1-342); details: protein: recombinant; tags: N-terminal GST; dsDNA, one strand shown
# T4 sequence: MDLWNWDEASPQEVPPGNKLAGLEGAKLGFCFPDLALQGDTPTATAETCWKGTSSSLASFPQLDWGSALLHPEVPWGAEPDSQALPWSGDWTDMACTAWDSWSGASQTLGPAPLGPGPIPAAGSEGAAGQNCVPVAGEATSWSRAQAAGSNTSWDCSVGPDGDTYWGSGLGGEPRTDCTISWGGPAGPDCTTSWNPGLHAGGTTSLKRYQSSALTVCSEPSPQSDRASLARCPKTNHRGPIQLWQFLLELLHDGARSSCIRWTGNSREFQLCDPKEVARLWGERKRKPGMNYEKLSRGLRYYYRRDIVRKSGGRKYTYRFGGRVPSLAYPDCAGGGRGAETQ
# Summary of the method: as §1
# [8] = target: T5, ELF3 (Homo sapiens, UniProt P78545 1-371); details: protein: recombinant; tags: N-terminal GST; dsDNA, one strand shown
# T5 sequence: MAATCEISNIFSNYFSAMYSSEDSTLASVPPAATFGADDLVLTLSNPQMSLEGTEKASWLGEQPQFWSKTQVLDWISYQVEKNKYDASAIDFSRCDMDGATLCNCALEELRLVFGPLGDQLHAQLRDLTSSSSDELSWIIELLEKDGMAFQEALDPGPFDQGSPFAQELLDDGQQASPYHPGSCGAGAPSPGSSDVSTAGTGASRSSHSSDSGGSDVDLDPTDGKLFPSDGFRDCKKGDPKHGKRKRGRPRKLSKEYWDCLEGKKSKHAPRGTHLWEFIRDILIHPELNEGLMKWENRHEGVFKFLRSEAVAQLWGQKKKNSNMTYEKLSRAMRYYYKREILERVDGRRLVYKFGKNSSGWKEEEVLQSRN
# Summary of the method: as §1
# [9] = target: CRX (Homo sapiens, UniProt O43186 1-299); details: protein: recombinant; tags: N-terminal GST; dsDNA, one strand shown
# Summary of the method: as §1
# [10] = target: ETV1 (Homo sapiens, UniProt P50549 1-477); details: protein: recombinant; tags: N-terminal GST; dsDNA, one strand shown
# Summary of the method: as §1
# Chain of CRX (O43186 whole entry): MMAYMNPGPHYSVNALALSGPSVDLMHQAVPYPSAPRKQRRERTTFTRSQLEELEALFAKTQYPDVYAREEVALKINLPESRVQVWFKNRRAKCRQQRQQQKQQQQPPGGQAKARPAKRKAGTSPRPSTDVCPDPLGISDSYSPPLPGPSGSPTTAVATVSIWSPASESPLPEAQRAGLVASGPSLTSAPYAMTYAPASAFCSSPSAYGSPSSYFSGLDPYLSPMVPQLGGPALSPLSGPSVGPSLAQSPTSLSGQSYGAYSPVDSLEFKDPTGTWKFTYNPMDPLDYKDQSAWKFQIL
# Chain of ETV1 (P50549 whole entry): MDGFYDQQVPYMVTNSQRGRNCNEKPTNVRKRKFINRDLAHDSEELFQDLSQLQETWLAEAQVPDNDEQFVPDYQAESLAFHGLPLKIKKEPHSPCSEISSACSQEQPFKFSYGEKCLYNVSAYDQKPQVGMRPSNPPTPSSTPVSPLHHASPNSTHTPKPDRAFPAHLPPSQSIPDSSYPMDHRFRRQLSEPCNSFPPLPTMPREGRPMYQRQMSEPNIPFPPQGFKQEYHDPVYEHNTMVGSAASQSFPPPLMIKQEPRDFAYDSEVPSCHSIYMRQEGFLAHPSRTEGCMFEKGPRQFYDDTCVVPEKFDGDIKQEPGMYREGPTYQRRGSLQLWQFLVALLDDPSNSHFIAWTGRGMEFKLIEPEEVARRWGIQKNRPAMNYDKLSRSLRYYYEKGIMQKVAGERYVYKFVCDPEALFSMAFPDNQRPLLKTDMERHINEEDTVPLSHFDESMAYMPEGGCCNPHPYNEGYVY
# Chain of HSF1 (Q00613 whole entry): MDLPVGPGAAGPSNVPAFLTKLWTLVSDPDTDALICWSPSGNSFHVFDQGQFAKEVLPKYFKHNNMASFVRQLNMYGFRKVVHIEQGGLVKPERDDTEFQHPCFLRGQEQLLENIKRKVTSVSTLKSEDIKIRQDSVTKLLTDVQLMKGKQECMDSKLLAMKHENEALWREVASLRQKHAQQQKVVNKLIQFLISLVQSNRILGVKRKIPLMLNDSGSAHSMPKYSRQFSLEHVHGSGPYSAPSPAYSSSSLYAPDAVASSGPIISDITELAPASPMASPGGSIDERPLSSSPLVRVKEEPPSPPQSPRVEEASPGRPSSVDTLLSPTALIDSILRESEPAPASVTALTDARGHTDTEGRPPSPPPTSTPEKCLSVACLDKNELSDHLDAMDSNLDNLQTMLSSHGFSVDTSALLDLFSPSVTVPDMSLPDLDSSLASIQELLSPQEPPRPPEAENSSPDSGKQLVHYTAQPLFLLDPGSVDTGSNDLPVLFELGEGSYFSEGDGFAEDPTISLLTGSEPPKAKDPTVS
# Chain of ETV5 (P41161 whole entry): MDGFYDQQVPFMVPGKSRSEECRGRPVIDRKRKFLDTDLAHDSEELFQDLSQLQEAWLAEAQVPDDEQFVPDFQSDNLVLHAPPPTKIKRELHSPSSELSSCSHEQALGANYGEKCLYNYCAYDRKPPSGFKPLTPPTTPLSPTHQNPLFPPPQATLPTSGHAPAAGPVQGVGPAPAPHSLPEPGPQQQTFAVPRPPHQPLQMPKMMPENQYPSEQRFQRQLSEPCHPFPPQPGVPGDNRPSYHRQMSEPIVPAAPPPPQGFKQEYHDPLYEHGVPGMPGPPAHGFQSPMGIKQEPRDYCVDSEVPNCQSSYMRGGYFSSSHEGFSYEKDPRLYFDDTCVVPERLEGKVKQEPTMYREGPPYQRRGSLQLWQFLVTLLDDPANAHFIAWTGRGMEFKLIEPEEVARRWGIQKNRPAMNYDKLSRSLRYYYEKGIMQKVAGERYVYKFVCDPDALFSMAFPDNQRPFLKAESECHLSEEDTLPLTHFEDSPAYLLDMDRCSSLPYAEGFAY
# Chain of ELF4 (Q99607 whole entry): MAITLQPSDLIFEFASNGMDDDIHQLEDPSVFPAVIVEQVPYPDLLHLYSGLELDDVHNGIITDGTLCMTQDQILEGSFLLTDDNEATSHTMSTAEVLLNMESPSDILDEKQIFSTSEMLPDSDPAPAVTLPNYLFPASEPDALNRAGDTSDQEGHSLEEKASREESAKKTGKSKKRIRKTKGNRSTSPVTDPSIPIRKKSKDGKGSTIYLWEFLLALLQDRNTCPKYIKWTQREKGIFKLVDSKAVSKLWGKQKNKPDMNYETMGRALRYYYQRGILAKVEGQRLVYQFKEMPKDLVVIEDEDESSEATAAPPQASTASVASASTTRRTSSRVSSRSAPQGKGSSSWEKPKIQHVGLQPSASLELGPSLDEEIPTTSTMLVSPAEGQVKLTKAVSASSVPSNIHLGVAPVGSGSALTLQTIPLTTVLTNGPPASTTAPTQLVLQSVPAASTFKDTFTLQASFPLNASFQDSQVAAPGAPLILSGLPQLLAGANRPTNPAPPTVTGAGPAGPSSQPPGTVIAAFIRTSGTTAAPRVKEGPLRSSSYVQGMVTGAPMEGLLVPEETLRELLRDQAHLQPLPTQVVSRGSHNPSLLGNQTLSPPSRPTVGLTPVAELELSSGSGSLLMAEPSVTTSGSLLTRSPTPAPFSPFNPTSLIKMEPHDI
sequence,measurement,setting,value
CTTCTC,binding signal,[1],"1.35 fold enrichment (6-mer frequency, TF over GST control)"
same,binding signal,[2],"1.27 fold enrichment (6-mer frequency, TF over GST control)"
same,binding signal,[3],"2.19 fold enrichment (6-mer frequency, TF over GST control)"
same,binding signal,[4],"1.55 fold enrichment (6-mer frequency, TF over GST control)"
same,binding signal,[5],"1.39 fold enrichment (6-mer frequency, TF over GST control)"
same,binding signal,[6],"1.42 fold enrichment (6-mer frequency, TF over GST control)"
same,binding signal,[7],"1.39 fold enrichment (6-mer frequency, TF over GST control)"
same,binding signal,[8],"1.47 fold enrichment (6-mer frequency, TF over GST control)"
same,binding signal,[9],"1.56 fold enrichment (6-mer frequency, TF over GST control)"
same,binding signal,[10],"1.39 fold enrichment (6-mer frequency, TF over GST control)"
